Compound activity (PubChem)
EBV gp42 inh = Epstein-Barr virus gp42 inhibitors, primary screen, biochemical, uHTS, fluorescence polarization; Fluorescence polarization binding assay, mP read-out; AID 1085, 2008; inhibition, % (tested at 21.74 µM); actives 0.42% (n = 220,000); Glycoprotein 42 (Epstein-Barr virus (strain AG876)), Q1HVG2; in the data active = inhibition above about 50%
Target sequence (Q1HVG2 whole entry, looked up): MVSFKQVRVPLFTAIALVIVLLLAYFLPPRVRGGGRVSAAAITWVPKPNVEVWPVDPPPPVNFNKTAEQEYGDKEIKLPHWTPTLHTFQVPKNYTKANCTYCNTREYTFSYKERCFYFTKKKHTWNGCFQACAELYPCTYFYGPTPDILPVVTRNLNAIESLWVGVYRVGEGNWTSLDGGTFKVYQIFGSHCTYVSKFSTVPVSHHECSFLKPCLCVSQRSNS
eIF4E 4G PPI = eIF4E–eIF4G protein interaction inhibitors, primary screen, biochemical, uHTS, TR-FRET, eIF4GI fragment; Eukaryotic translation initiation factor 4E (Mus musculus) + Eukaryotic translation …; TR-FRET eIF4E-eIF4GI(517-606) binding, 2 h; inhibition, % at 21.7 µM; actives 0.37% (n = 220,000);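 active = inhibition above about 30%, limit read from the data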;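 note: 0% = full FRET control wells and 100% = background wells lacking eIF4GI fragment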
TNF necrop inh = inhibitors of TNF-alpha triggered necroptosis, primary screen, cell-based, Jurkat FADD-/-, single concentration | Jurkat FADD-/- TNF necroptosis rescue, ATP luminescence, 24 h; 0 = TNF only, 100 = no-TNF cells | actives 0.068% (n = 220,000) | activation (protection from cell death), % at 10 µM;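 active = activation, meaning protection from cell death, of at least 50% relative to plate controls; inactive = activation below 50%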;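 note: necroptosis triggered by 40 ng/mL TNF-alpha added together with compound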
L929 necroptosis = inhibitors of zVAD-triggered necroptosis, primary screen, L929 cells; L929 zVAD necroptosis rescue, ATP luminescence, 24 h; with zVAD 60 µM; viability rescue, % at 10 µM; actives 0.38% (n = 220,000); AID 1377, 2008;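 active = activation, scaled between plate controls, above about 75%, limit read from the data; inactive = activation under that limit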;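 note: 0% = zVAD with DMSO and 100% = DMSO alone without zVAD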
* hit, by the source's call; / = no result shown; [ ] = dose if it differs, or a comment. Shown are actives, neighbours in structure and some others; about 1.2% of the full set was active somewhere.

SMILES	EBV gp42 inh	eIF4E 4G PPI	TNF necrop inh	L929 necroptosis
O=C(N/N=C/c1ccc2c(c1)OCO2)c1sc2cc(Cl)ccc2c1Cl	-14	30*	-2	2
COc1cc(/C=C/C(=O)O)cc2c1OCCO2	-11	2	1	4
CCc1c(C(=O)OCc2ccccc2)[nH]c(C)c1C	-3	3	0	68
Fc1ccc(C2=NNC(=NCc3ccccc3)SC2)cc1F	-4	-1	51*	57
O=c1oc2c3c4c(cc2c(C(F)(F)F)c1CCN1CCOCC1)CCCN4CCC3	139*	0	1	0
CC1(C)CC(CCNC(=O)CCl)(c2ccccc2)CCO1 (stereo unspecified)	-4	0	2	1
O=C(OC(C(=O)Nc1ccc([N+](=O)[O-])cc1Br)c1ccccc1)c1ccccc1 (stereo unspecified)	-2	1	76*	0
Cc1[nH][nH]c(=O)c1C(c1c(C)[nH][nH]c1=O)c1cn(Cc2cccc3ccccc23)c2ccccc12	11	-5	-23	0
CC(=O)N1N=C(N)SC1(C)C	-22	1	1	1
COc1ccc(S(=O)(=O)c2c(N)n(Cc3ccco3)c3nc4ccccc4nc23)cc1	50*	-7	-10	0
c1ccc2c(-c3cn4ccccc4n3)c[nH]c2c1	-11	0	-3	2
C=C(C)CSc1nc2sc3c(c2c(=O)n1C1CCCCC1)CCN(C)C3	-19	-2	-2	-1
CC(C)(c1ccccc1)c1ccc(OCC(O)CNC2CCN(Cc3ccccc3)CC2)cc1 (stereo unspecified)	-7	6	-16	-4
CCn1c2ccccc2c2cc(NC(=O)c3ccc(=O)oc3)ccc21	127*	-3	-5	2
COc1ccc(NC2=NCCC(=O)N2Cc2cccs2)cc1	-12	-2	-3	1
C#CCn1cc(C=C2C(=O)c3ccccc3C2=O)c2ccccc21	95*	-465	-1	0
O=C(NC(=S)NCc1nc2ccccc2[nH]1)c1ccccc1F	-12	-2	3	12
CC(=O)Nc1ccc(S(=O)(=O)NNC(=O)COc2cccc(C)c2)cc1	-56	33*[fluorescence artefact?]	-1	0
O=C(O)c1cccc(-n2cccc2/C=C/[N+](=O)[O-])c1	2	2	1	1
Cn1c(=O)c(Nc2ccc(O)cc2)c2c3c(cccc31)C(=O)c1ccccc1-2	127*	10	-3	7
O=C1CCNc2c(Cl)cc(Cl)cc21	71*	0	1	-1
Oc1c(/C=C/C=C/C=Nc2ccccc2)sc(=S)n1Cc1ccccc1	2	-3	-21	-1
Cc1ccc(C(=O)NN2C(=O)/C(=C/c3cn(C)c4ccccc34)SC2=S)cc1	130*	-5	2	1
Cc1c(-n2cccc2C=O)cccc1[N+](=O)[O-]	-6	86*	1	1
Cc1ccc(Nc2nc(N)[nH]c(=O)c2N=O)cc1	29	-2	1	1
SMILES	EBV gp42 inh	eIF4E 4G PPI	TNF necrop inh	L929 necroptosis
Cc1occc1-c1nnc(SCC(=O)c2c[nH]c3ccccc23)n1C	144*	5	1	1
CCOc1ccc(NC(=O)N(CCN(C)C)C(C)c2cccnc2)cc1 (stereo unspecified)	-6	88*	4	0
COc1ccc(CN(C(=O)c2cc(=O)c3cc(C)cc(C)c3o2)C2CCS(=O)(=O)C2)cc1 (stereo unspecified)	-4	2	2	0
Cc1cc(C#N)c(C)n1-c1cc(S(=O)(=O)N2CCOCC2)ccc1N1CCCC1	-4	6	-2	-1
O=C(C1=NN(c2ccccc2)C2C(=O)N(c3ccc(Cl)cc3)C(=O)C12)c1ccccc1 (stereo unspecified)	67*	1	2	2
CSc1ccccc1NC(=O)c1ccc(Br)o1	-11	4	-3	2
N=C1/C(=C/c2ccc(-c3cccc(C(=O)O)c3)o2)C(=O)N=C2SC=C(c3ccccc3)N12	67*	80*	0	6
NC(=O)c1ccc(Nc2nnc(-c3ccc(O)cc3)c3ccccc23)cc1	11	-3	1	22
NC(=O)N=Nc1c2[nH]c3ccccc3nc-2c2ccccc12	4	-5	-21	59
O=[n+]1c2c(n([O-])c3cc(F)c(N4CCCC4)cc31)CCCC2	101*	-7	-1	1
CCOC(=O)c1ccc2c(c1)C1C=CCC1C(C(=O)O)N2 (stereo unspecified)	84*	47*	-3	2
CCOC(=O)N1CCC2(CC1)C(C#N)=C(N)Oc1c2c(C)nn1-c1cccc(Cl)c1	52*	4	-2	1
CCn1cnc2cc(NS(=O)(=O)c3ccc(C)cc3)ccc21	-5	-2	2	0
CCSC(=O)NC1CCCCC1	-18	-2	4	-1
Cc1nc2ccccc2n2c(O)c(CC(=O)O)cc12	129*	2	1	2
CC(=O)N/N=C(\C)C1COc2ccccc2O1 (stereo unspecified)	1	0	2	-1
C=CCS/C(N)=N\N=C\c1cc(Br)cc([N+](=O)[O-])c1O	-1	1	3	1
Cc1cc(=O)oc2c(CN3CCCCC3)c(O)c(Cl)cc12	8	-17	0	0
O=c1cc(-c2ccccc2)[nH]c2ccccc12	-19	49*[fluorescence artefact?]	-9	0
Cc1ccc(NC(=O)CN2C(=O)N/C(=C/c3cc(C)n(-c4cccc(C(=O)O)c4)c3C)C2=O)cc1	15	35*	1	2
COc1ccccc1C1C2=C(N=c3s/c(=C/c4cccc(OCC(=O)O)c4)c(=O)n31)c1ccccc1CC2 (stereo unspecified)	-5	19	2	1
CN(C)c1cccc(C(=O)OC(C(=O)Nc2ccc([N+](=O)[O-])cc2Br)c2ccccc2)c1 (stereo unspecified)	-4	1	4	0
O=c1c2ccccc2nc2n1CCC2	-3	94*	0	1
CCCNC(=O)c1ccc2c(=O)c(O)c(-c3ccc(F)cc3)[nH]c2c1	-15	98*	-6	0
COc1cc(-c2[nH]ncc2CN2CCN(Cc3cccs3)CC2)cc(OC)c1OC	0	90*	-1	0
SMILES	EBV gp42 inh	eIF4E 4G PPI	TNF necrop inh	L929 necroptosis
Cc1cc([N+](=O)[O-])nn1Cc1ccc(C(=O)N/N=C/c2ccc(N(C)C)cc2)cc1	-6	6	2	2
CCCN1C(=O)c2cccc3c(N4CCCCC4)ccc(c23)C1=O	80*	-43	2	0
Cc1ccc(/C=C2\C(=O)Nc3ccccc32)o1	-3	1	0	78*
Cc1ccc(NC(=O)CN2C(=O)S/C(=C/c3ccc(-c4cc(C(=O)O)ccc4C)o3)C2=O)cc1C	11	40*	2	1
Cn1c(=O)cc(OCCCC(=O)Nc2ccccn2)c2ccccc21	-10	4	6	89*
CCNC(=S)N=Nc1c(O)[nH]c2ccc([N+](=O)[O-])cc12	7	2	-2	-1
CCOC(=O)N1CCC2(CC1)C(C#N)=C(N)Oc1n[nH]c(C)c12	5	-7	-1	0
CCOc1ccc(-c2nn(-c3ccccc3)cc2/C=C2\SC(=S)N(C3CCS(=O)(=O)C3)C2=O)cc1 (stereo unspecified)	69*	2	6	0
